# Assay results from PubChem BioAssay (NCATS).
# Unmarked numbers belong to inactive results. Inconclusive results are not listed. A call without a number means that no potency is given here. Calls of active or inactive are those of the source. Unless noted, the call rests on the fitted dose curve; in most records, active means well fitted curve in the direction sought with a large enough effect; inconclusive means small, poorly fitted or top-dose-only effect, or another doubt; inactive means no such curve, though single readings can be large; an effect the other way counts as inactive or inconclusive.
# Experiments:
# [1] = molecular target: Arylsulfatase A (Homo sapiens) (UniProt P15289); test: qHTS screen for enhancers of Arylsulfatase A (ASA1): LOPAC Validation Assay (AID 720538); further: potency means the concentration at half of the fitted maximal effect
# Outline: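 First, ASA-I179S fibroblasts from an MLD patient adhered for 6 hrs. Next, compounds were added for 48h. Then pNCS substrate (0.5mM final) with lysis buffer reacted 14h at room temperature before NaOH stop and fluorescence measurement.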
# [2] = qHTS for compounds that reverse cellular toxicity of Amyloid beta (A-beta) peptide in yeast: LOPAC Validation Assay (AID 720559)
# Outline: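 Activity is expressed relative to DMSO and an equimolar ferric chloride/clioquinol mix. Compounds were pinned into medium with A-beta-expressing yeast, grown 48 hr at 30 C, then read by absorbance at 600 nm.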
# [3] = qHTS for Activators of Parkin Expression: LOPAC Validation Assay (NLuc Reporter) (AID 720572; further: potency means the concentration at half of the fitted maximal effect)
# Outline: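 Neuronal line stably carrying a FLuc/NLuc coincidence reporter under the Parkin promoter, seeded 24 h, then dosed in 7-point series for 24 h at 37 C. NLuc luminescence read after FLuc; normalized to DMSO and positive control (100%).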
# [4] = qHTS assay for small molecule activators of the p53 signaling pathway (AID 651743; active means well fitted activation curve with a large enough effect in the signal ratio, not every such curve was filed as active; the % refers to the signal ratio; further: series mostly up to about 92 µM); conditions: HCT-116 p53RE-bla, beta-lactamase FRET ratio, 16 h; hits give high values
# Outline: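 Cell-based beta-lactamase reporter (p53 response elements, HCT-116 background). After a 5-hour preincubation, cells received compound for 16 hours at 37 C; substrate development ran 2 hours at room temperature.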
# [5] = qHTS assay for small molecule activators of the nuclear factor-kappa B (NF-kB) signaling pathway (AID 651749; active means well fitted activation curve with a large enough effect in the signal ratio; the % refers to the signal ratio; further: series mostly up to about 77 µM); conditions: NF-kB-bla ME-180 cells, beta-lactamase FRET ratio, 16 h; hits give high values
# Outline: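 Screening used 2,000 ME-180 reporter cells per well exposed to pinned compound (23 nL) or DMSO; after 16 hr at 37C, beta-lactamase expression under NF-kB control was assessed through FRET.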
# [6] = qHTS assay for environmental chemicals that activate the Aryl hydrocarbon Receptor (AhR) signaling pathway (AID 651777); conditions: 1A2-DRE human hepatoma cells, luciferase, 24 h; hits give high values; further: nearly all actives have a fitted effect of over 15% in size
# Outline: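 1A2-DRE human hepatoma reporter line; 1,200 cells/well; cmpd or DMSO 24 h, 37 C/5% CO2; One-Glo 30 min RT; luciferase lum.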
# [7] = molecular target: Peroxisome proliferator-activated receptor alpha (Homo sapiens) (UniProt Q07869); test: qHTS assay for small molecule agonists of the peroxisome proliferator-activated receptor alpha (PPARalpha) signaling pathway (AID 651778); conditions: PathHunter PPARalpha complementation, chemiluminescence, 6 h; max response: hits give high values; further: potency means the concentration at half of the fitted maximal effect
# Outline: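 Cells plated at 2,000/well and held overnight at 37 C, 5% CO2, then compound added by pin tool for 6 hr; after PathHunter detection reagent and 60 min at room temperature, chemiluminescence from enzyme complementation was read.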
# [8] = qHTS assay for small molecule agonists of the antioxidant response element (ARE) signaling pathway measured by Nrf2-dependant transcriptional activity - cell viability counter screen (AID 720653; active means well fitted curve in the direction sought with a large enough effect in the repeat runs; an effect the other way counts as inactive or inconclusive); conditions: ARE-bla HepG2 viability, CellTiter-Glo ATP luminescence, 16 h; hits give low values
# Outline: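 ARE-bla HepG2 cells (2,000/well) rested 5 hrs at 37C/5% CO2, then exposed to compounds in DMSO for 16 hrs. Viability was read in the same wells as intracellular ATP by luminescence, 30 min at room temperature after reagent addition.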
# [9] = molecular target: Tumor necrosis factor (Homo sapiens) (UniProt P01375); test: qHTS assay to identify small molecules that stimulate Tumor Necrosis Factor-alpha (TNF-alpha) secretion (AID 651757; active means well fitted curve in the direction sought with a large enough effect in the signal ratio; the % refers to the signal ratio)
# Outline: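 THP-1 cells (3000/well) exposed to compounds 17 hrs at 37 C. Secreted TNF-alpha detected by HTRF with cryptate- and XL665-labeled anti-TNF-alpha antibodies after 3 hr at room temperature.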
# [10] = qHTS assay to identify small molecules that stimulate interleukin-8 (IL-8) secretion (AID 651758; active means well fitted activation curve with a large enough effect in the signal ratio; the % refers to the signal ratio)
# Outline: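 THP-1, 2000 cells/well; cpd 16 h, 37 C; add cryptate + XL665 anti-IL-8 Abs; RT 1-3 h; TR-FRET read.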
# [11] = molecular target: Nuclear receptor ROR-gamma (Homo sapiens) (UniProt P51449); test: qHTS assay for small molecule antagonists of the retinoid-related orphan receptor gamma (ROR-gamma) signaling pathway (AID 651802);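 further: luciferase reporter luminescence driven by ROR response element; series mostly up to about 92 µM; nearly all actives have a fitted effect of over 60% in size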
# Outline: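 CHO cells with TET-inducible ROR-gamma and RORE-luciferase reporter, dosed then doxycycline-induced. After 16 h at 37C, One-Glo luminescence read; decreased signal indicates antagonism.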
# [12] = qHTS for Activators of Parkin Expression: LOPAC Validation Assay (FLuc Reporter) (AID 720573)
# Outline: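 A neuronal cell line harbouring FLuc and NLuc reporters behind the Parkin promoter was exposed to compounds for 24 h. Firefly luciferase signal, measured after 10 min with detection reagent, was scaled to DMSO and positive-control wells.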
# [13] = qHTS assay for small molecule agonists of the antioxidant response element (ARE) signaling pathway measured by Nrf2-dependant transcriptional activity (AID 720636; active means well fitted curve in the direction sought with a large enough effect in the repeat runs; an effect the other way counts as inactive or inconclusive;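 further: HepG2 cells with an ARE-driven luciferase reporter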)
# Outline: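 Cells: ARE-luc HepG2 with Nrf2-responsive luciferase. Medium contained 1% dialyzed FBS. Compound exposure lasted 16 hr at 37 C and 5% CO2, followed by ONE-Glo luciferase detection.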
# [14] = qHTS assay for small molecule antagonists of the retinoid-related orphan receptor gamma (ROR-gamma) signaling pathway - cell viability counter screen (AID 720652; active means well fitted curve in the direction sought with a large enough effect in the repeat runs; an effect the other way counts as inactive or inconclusive;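 further: series mostly up to about 92 µM; compound exposure lasted 16 hr before ATP read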)
# Outline: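 CHO cells carrying TET-inducible ROR and RORE-luciferase reporter, plated 5 hr, then dosed with compound plus doxycycline. After 16 hr at 37 C, viability read as intracellular ATP by CellTiter-Glo luminescence.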
# [15] = qHTS assay for small molecule agonists of the antioxidant response element (ARE) signaling pathway (AID 651741; active means well fitted activation curve with a large enough effect in the signal ratio; the % refers to the signal ratio; further: potency means the concentration at half of the fitted maximal effect)
# Outline: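 Compounds in DMSO are pinned onto HepG2 ARE-bla cells (2,000/well) that were preincubated 5 h; plates stay 16 h at 37 C, then beta-lactamase activity is detected with LiveBLAzer B/G substrate by fluorescence.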
# [16] = molecular target: Tumor susceptibility gene 101 protein (Homo sapiens) (UniProt Q99816); test: qHTS Assay for Iinhibitors of HIV-1 Budding by Blocking the Interaction of PTAP/TSG101: Hit Validation (AID 651600); further: nearly all actives have a fitted effect of over 70% in size
# Outline: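 Displacement of a FITC-labeled PTAP-motif peptide (50 nM) from the Tsg101 binding domain (10 uM) was monitored by fluorescence polarization after a 20 min room-temperature incubation.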
# [17] = qHTS assay for small molecule disruptors of the mitochondrial membrane potential - 1 hr assay (AID 651754; calls by dose curve; further: nearly all actives have a fitted effect of over 35% in size)
# Outline: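 HepG2 cells, attached overnight, were exposed to compound for 1 hr at 37C, then stained 30 min with a potentiometric dye. Ratio of red aggregate (590nm) to green monomer (535nm) fluorescence reports membrane potential; collapse shifts signal toward green.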
# [18] = qHTS assay for small molecule disruptors of the mitochondrial membrane potential - 5 hr assay (AID 651755; calls by dose curve; further: nearly all actives have a fitted effect of over 40% in size)
# Outline: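 HepG2 cells, attached overnight at 37C, were exposed to compound or DMSO for 5 hr at 37C, 5% CO2. Mito-MPS dye was then added for 30 min, and fluorescence read at 490/535 nm (monomers) and 540/590 nm (aggregates).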
# [19] = molecular target: Tyrosine-protein kinase Yes (Homo sapiens) (UniProt P07947); test: qHTS for small molecule inhibitors of Yes1 kinase: Primary Screen (AID 686947); conditions: Yes1 kinase biochemical qHTS inhibition; further: potency means the concentration at half of the fitted maximal effect; nearly all actives have a fitted effect of over 60% in size
# Outline: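 Yes1 (4 nM) preincubated 20 min with compound, then 60 min room-temperature reaction with 0.1 mM ATP and 0.3 mg/mL poly(E4Y) in pH 7.5 Tris, 10 mM MgCl2. ADP measured by ADP-Glo luminescence, normalised to enzyme/no-enzyme controls.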
# [20] = qHTS for small molecule inhibitors of Yes1 kinase: Counter Assay (AID 686950);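 further: no kinase present so only ADP-Glo detection of a fixed ADP amount is tested; luminescence from ADP-Glo reporting ADP in a fixed ATP and ADP mixture; series mostly up to about 77 µM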
# Outline: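 Enzyme-free ADP-Glo interference check: compounds were preincubated 20 min in buffer, then an ATP/ADP mix (0.08 mM ATP, 0.02 mM ADP final) was added for 60 min at room temperature before two-step ADP-Glo luminescence detection.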
# Peroxisome proliferator-activated receptor alpha (Homo sapiens), sequence (Q07869 whole entry, looked up): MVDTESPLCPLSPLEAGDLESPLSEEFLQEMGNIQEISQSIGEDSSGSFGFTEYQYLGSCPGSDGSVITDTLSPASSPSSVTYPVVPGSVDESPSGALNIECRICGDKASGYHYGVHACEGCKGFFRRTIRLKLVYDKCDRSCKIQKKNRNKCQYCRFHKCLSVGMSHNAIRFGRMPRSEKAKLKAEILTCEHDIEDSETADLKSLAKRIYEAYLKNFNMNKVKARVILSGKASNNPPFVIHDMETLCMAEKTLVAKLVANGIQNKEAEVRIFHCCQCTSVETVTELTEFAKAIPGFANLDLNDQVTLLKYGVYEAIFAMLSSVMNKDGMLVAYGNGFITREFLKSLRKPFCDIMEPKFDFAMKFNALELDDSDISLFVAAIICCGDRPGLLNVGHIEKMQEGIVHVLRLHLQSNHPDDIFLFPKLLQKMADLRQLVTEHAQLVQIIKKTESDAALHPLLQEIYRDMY
# Arylsulfatase A (Homo sapiens), sequence (P15289 whole entry, looked up): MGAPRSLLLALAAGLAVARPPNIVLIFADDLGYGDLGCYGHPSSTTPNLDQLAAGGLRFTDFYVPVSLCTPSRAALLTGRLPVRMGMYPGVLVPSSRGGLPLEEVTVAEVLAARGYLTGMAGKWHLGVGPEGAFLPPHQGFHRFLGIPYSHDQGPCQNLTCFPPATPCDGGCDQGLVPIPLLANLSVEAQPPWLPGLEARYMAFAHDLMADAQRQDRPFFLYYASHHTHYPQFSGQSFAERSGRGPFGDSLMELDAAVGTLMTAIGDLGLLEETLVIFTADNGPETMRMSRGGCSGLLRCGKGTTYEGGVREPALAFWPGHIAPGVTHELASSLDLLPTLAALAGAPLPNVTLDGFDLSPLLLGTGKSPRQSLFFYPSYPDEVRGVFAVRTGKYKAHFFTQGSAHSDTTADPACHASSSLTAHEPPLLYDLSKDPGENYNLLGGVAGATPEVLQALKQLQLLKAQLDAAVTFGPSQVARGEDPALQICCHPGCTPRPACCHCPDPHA
# Tumor necrosis factor (Homo sapiens), sequence (P01375 whole entry, looked up): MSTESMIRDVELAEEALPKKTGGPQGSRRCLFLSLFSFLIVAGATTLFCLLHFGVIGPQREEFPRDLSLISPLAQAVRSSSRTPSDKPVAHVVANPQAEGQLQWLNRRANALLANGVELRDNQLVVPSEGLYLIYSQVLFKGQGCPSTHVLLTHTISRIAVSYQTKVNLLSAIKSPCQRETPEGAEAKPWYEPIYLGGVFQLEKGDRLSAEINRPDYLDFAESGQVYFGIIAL
# Nuclear receptor ROR-gamma (Homo sapiens), sequence (P51449 whole entry, looked up): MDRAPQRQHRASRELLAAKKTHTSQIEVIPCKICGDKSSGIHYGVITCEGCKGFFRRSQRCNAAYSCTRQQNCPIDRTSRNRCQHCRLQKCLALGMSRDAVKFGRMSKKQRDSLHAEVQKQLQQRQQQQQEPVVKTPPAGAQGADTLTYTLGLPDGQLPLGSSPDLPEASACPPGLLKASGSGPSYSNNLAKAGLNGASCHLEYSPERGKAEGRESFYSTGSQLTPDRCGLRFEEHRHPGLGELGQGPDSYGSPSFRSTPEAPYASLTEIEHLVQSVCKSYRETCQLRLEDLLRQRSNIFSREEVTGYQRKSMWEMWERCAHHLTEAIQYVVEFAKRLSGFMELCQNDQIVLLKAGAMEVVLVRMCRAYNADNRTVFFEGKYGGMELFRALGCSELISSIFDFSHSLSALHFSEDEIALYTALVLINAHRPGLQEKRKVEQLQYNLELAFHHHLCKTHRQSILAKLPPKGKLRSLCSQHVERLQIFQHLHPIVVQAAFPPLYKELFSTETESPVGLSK
# Tumor susceptibility gene 101 protein (Homo sapiens), sequence (Q99816 whole entry, looked up, the tested form may be a part): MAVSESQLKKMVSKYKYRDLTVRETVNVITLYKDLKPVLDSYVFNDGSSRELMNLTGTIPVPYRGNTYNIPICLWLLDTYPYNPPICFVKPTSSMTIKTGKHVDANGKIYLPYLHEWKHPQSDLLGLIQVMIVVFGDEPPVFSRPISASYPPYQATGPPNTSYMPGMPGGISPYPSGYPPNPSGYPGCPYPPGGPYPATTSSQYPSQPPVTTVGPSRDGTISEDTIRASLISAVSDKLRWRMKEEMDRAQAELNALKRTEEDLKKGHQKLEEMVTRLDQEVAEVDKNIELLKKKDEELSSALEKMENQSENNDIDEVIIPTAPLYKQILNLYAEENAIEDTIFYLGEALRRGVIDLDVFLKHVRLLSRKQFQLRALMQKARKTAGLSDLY
# Tyrosine-protein kinase Yes (Homo sapiens), sequence (P07947 whole entry, looked up): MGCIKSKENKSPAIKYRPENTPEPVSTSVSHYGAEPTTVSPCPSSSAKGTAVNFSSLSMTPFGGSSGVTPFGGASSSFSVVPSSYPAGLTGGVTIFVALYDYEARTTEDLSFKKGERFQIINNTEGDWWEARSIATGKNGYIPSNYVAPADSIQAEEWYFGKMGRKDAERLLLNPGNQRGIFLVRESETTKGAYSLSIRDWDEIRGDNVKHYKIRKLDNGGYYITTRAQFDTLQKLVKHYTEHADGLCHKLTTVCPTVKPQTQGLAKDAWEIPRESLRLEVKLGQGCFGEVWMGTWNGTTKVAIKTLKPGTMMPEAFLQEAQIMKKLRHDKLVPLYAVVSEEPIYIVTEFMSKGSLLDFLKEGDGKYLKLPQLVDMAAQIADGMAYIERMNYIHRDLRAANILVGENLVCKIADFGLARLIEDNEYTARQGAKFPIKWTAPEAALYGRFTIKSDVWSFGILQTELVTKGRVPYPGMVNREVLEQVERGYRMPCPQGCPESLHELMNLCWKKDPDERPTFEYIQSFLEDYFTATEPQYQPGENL
smiles,measurement,setting,value
N[C@H]1CONC1=O,Potency,[1],inactive
COc1cc(/C=C(\C#N)C(=O)c2ccc(O)c(O)c2)cc(I)c1O,Potency,[1],21.3 µM (active)
same,outcome,[2],inactive
same,Potency,[3],inactive
COc1ccc(CCN(C)CCc2ccc(OC)c(OC)c2)cc1OC,Potency,[1],inactive
same,outcome,[2],inactive
same,Potency,[3],inactive
CC1=C(/C=C/C(C)=C/C=C/C(C)=C\C(=O)O)C(C)(C)CCC1,activation,[4],-4.89%
same,activation,[5],-1.8%
same,activation,[6],6.61%
same,max response,[7],0.529%
same,Potency,[1],inactive
same,outcome,[2],inactive
same,Potency,[3],inactive
same,max response,[8],3.98%
CN(C)CCCc1cc(C(=O)Nc2ccc(-c3ccncc3)cc2)ccc1O,Potency,[1],inactive
same,outcome,[2],inactive
same,Potency,[3],inactive
CN1CCN(c2nc3cc(C(F)(F)F)ccc3n3cccc23)CC1,Potency,[1],inactive
same,outcome,[2],inactive
same,Potency,[3],inactive
CC(=O)C(C)=O,activation,[4],-1.05%
same,activation,[5],-1.05%
same,outcome,[9],inactive
same,outcome,[10],inactive
same,activation,[6],-0.684%
same,max response,[7],-2.24%
same,outcome,[11],inactive
same,outcome,[2],inactive
same,Potency,[3],inactive
same,Potency,[12],inactive
same,outcome,[13],inactive
same,outcome,[14],inactive
same,max response,[8],-2.25%
c1ccc(C2CN3CCSC3=N2)cc1 (stereo unspecified),Potency,[1],inactive
same,outcome,[2],inactive
same,Potency,[3],inactive
Cc1cccc(C(=O)NCN2CCN(c3ccccc3C#N)CC2)c1,Potency,[1],inactive
same,outcome,[2],inactive
same,Potency,[3],inactive
CC1CNCCN1S(=O)(=O)c1cccc2cnccc12 (stereo unspecified),Potency,[1],inactive
same,outcome,[2],inactive
CC(O)C(O)[C@H]1CNc2nc(N)[nH]c(=O)c2N1 (stereo partly specified),Potency,[1],inactive
same,outcome,[2],inactive
same,Potency,[3],inactive
CCCc1c(-c2ccc(O)cc2)nn(-c2ccc(O)cc2)c1-c1ccc(O)cc1,activation,[5],-3.76%
same,activation,[6],-1.12%
same,max response,[7],-1.98%
same,Potency,[1],inactive
same,outcome,[2],inactive
same,Potency,[3],2.06 µM (active)
same,Potency,[12],inactive
same,outcome,[13],inactive
same,max response,[8],-5.61%
CC(N)(Cc1ccc(O)cc1)C(=O)O (stereo unspecified),Potency,[1],inactive
COc1cc(CC(=O)O)ccc1O,Potency,[1],inactive
same,outcome,[2],inactive
same,Potency,[3],inactive
Clc1nccc2c1ccc1ccccc12,Potency,[1],inactive
same,outcome,[2],inactive
same,Potency,[3],inactive
C/C(=C\c1ccc(C(=O)O)cc1)c1ccc2c(c1)C(C)(C)CCC2(C)C,Potency,[15],27.3 µM (active)
same,activation,[6],0.324%
same,Potency,[1],inactive
same,outcome,[2],inactive
same,Potency,[3],inactive
same,Potency,[12],inactive
same,outcome,[13],inactive
same,max response,[8],-1.94%
NC1CONC1=O (stereo unspecified),Potency,[1],inactive
O[Si](CCCN1CCCCC1)(c1ccc(F)cc1)C1CCCCC1 (stereo unspecified),Potency,[1],inactive
same,outcome,[2],inactive
same,Potency,[3],inactive
Brc1c(Br)c(Br)c2[nH]cnc2c1Br,Potency,[1],inactive
same,outcome,[2],inactive
NC1(C(=O)O)CC1,Potency,[1],inactive
same,outcome,[2],inactive
same,Potency,[3],inactive
CN1CCCC1CCOC(C)(c1ccccc1)c1ccc(Cl)cc1 (stereo unspecified),outcome,[16],inactive
same,Potency,[1],inactive
same,outcome,[2],inactive
same,Potency,[3],inactive
same,Potency,[12],inactive
N[C@H](C(=O)O)[C@H](O)C(=O)O,Potency,[1],inactive
same,outcome,[2],inactive
same,Potency,[3],inactive
Cc1nc(N=Nc2ccc(C(=O)O)cc2)c(COP(=O)(O)O)c(C=O)c1O,Potency,[1],inactive
same,outcome,[2],inactive
same,Potency,[3],inactive
N[C@@H](Cc1ccc(O)c(I)c1)C(=O)O,Potency,[1],inactive
same,outcome,[2],inactive
same,Potency,[3],inactive
NC(=O)c1ccccc1,Potency,[15],inactive
same,activation,[5],1.72%
same,outcome,[17],inactive
same,outcome,[18],inactive
same,outcome,[9],inactive
same,activation,[6],0.0429%
same,max response,[7],0.54%
same,outcome,[11],inactive
same,Potency,[1],inactive
same,outcome,[2],inactive
same,Potency,[3],inactive
same,outcome,[13],inactive
same,outcome,[14],inactive
same,max response,[8],-5%
CN(C)S(=O)(=O)c1ccc2c(c1)/C(=C/c1cc3c([nH]1)CCCC3)C(=O)N2,Potency,[19],0.0972 µM (active)
same,outcome,[20],inactive
same,Potency,[1],inactive
same,outcome,[2],inactive
same,Potency,[3],inactive
CC[C@@H]1Cc2cc(O)ccc2C2=C1c1ccc(O)cc1C[C@H]2CC,max response,[7],-2.38%
same,Potency,[1],inactive
same,outcome,[2],inactive
same,Potency,[3],inactive
same,Potency,[12],inactive
same,outcome,[13],inactive
same,max response,[8],-25.6%
NC1(C(=O)O)CCc2cc(C(=O)O)ccc21 (stereo unspecified),Potency,[1],inactive
same,outcome,[2],inactive
same,Potency,[3],inactive
CCCC[C@@]1(C2CCCC2)Cc2cc(OCC(=O)O)c(Cl)c(Cl)c2C1=O,Potency,[1],inactive
same,outcome,[2],inactive
C=CCN1CCc2c(cc(O)c(O)c2Br)[C@@H](c2ccccc2)C1,Potency,[1],inactive
same,outcome,[2],inactive
same,Potency,[3],inactive
CCCCCCCCCCCCCCSCC(=O)O,activation,[4],1.79%
same,activation,[5],3.35%
same,activation,[6],0.376%
same,Potency,[7],10 µM (active)
same,outcome,[2],inactive
same,Potency,[3],inactive
same,Potency,[12],inactive
same,max response,[8],2.74%
CCC1(O)CC2CN(CCc3c([nH]c4ccccc34)[C@@](C(=O)OC)(c3cc4c(cc3OC)N(C)C3[C@]45CCN4CC=C[C@@](CC)([C@@H](OC(C)=O)[C@]3(O)C(=O)OC)[C@H]45)C2)C1 (stereo partly specified),Potency,[1],inactive
same,outcome,[2],inactive
same,Potency,[3],inactive
NCC(O)c1ccc(O)c(O)c1 (stereo unspecified),Potency,[1],inactive
CC(C)Cn1c(=O)n(C)c(=O)c2[nH]cnc21,Potency,[1],inactive
same,outcome,[2],inactive
same,Potency,[3],inactive
Oc1ccc(/C=C/c2ccc(/C=C/c3ccc(O)cc3)c(Br)c2)cc1,Potency,[1],inactive
same,outcome,[2],inactive
CNC(=O)c1cc2c(cn1)[nH]c1ccccc12,Potency,[1],inactive
same,outcome,[2],inactive
same,Potency,[3],inactive
